target: CaNbp2; experiment: SPOT peptide array binding signal intensity (averaged, normalized) (arbitrary units (background-subtracted, floor 0; scale differs between SH3 domains)); higher = stronger binding of the SH3 domain to the peptide
Procedure, shortened: (§1)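 Cellulose membranes carried synthetic 15-mer peptides with cysteines swapped for serines. These were incubated overnight at 4°C with 10 μg/ml of GST-fused SH3 domains from four yeast species in TBS-based blocking buffer. Binding signal, detected with anti-GST antibody and quantified in Genespotter, is the normalized, background-subtracted spot intensity averaged over replicates, in arbitrary units specific to each domain.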

Binder | SPOT peptide array binding signal intensity
GKFIPSRPAPKPPSS | 3600
FFRRSELYLPNSSKA | 89

target: CaRvs167; experiment: as above
Procedure, shortened: as §1

Binder | SPOT peptide array binding signal intensity
GKFIPSRPAPKPPSS | 26.2
FFRRSELYLPNSSKA | 4.5

target: CaRvs167-3; experiment: as above
Procedure, shortened: as §1

Binder | SPOT peptide array binding signal intensity
GKFIPSRPAPKPPSS | 3.25
FFRRSELYLPNSSKA | 16.2

target: CaSho1; experiment: as above
Procedure, shortened: as §1

Binder | SPOT peptide array binding signal intensity
GKFIPSRPAPKPPSS | 36
FFRRSELYLPNSSKA | 318

target: CaSla1-D1-D2; experiment: as above
Procedure, shortened: as §1

Binder | SPOT peptide array binding signal intensity
GKFIPSRPAPKPPSS | 684
FFRRSELYLPNSSKA | ≤ 0

target: CaSla1-D3; experiment: as above
Procedure, shortened: as §1

Binder | SPOT peptide array binding signal intensity
GKFIPSRPAPKPPSS | 14.5
FFRRSELYLPNSSKA | ≤ 0

target: ScAbp1; experiment: as above
Procedure, shortened: as §1

Binder | SPOT peptide array binding signal intensity
GKFIPSRPAPKPPSS | 127
FFRRSELYLPNSSKA | 47

target: ScBbc1; experiment: as above
Procedure, shortened: as §1

Binder | SPOT peptide array binding signal intensity
GKFIPSRPAPKPPSS | 552
FFRRSELYLPNSSKA | ≤ 0

target: ScBem1-D1; experiment: as above
Procedure, shortened: as §1

Binder | SPOT peptide array binding signal intensity
GKFIPSRPAPKPPSS | 1
FFRRSELYLPNSSKA | 18

target: ScBzz1-D1; experiment: as above
Procedure, shortened: as §1

Binder | SPOT peptide array binding signal intensity
GKFIPSRPAPKPPSS | 39
FFRRSELYLPNSSKA | 11

target: ScBzz1-D2; experiment: as above
Procedure, shortened: as §1

Binder | SPOT peptide array binding signal intensity
GKFIPSRPAPKPPSS | 25
FFRRSELYLPNSSKA | 20

target: ScCyk3; experiment: as above
Procedure, shortened: as §1

Binder | SPOT peptide array binding signal intensity
GKFIPSRPAPKPPSS | 2
FFRRSELYLPNSSKA | 24

target: ScFus1; experiment: as above
Procedure, shortened: as §1

Binder | SPOT peptide array binding signal intensity
GKFIPSRPAPKPPSS | ≤ 0
FFRRSELYLPNSSKA | 206

target: ScHof1; experiment: as above
Procedure, shortened: as §1

Binder | SPOT peptide array binding signal intensity
GKFIPSRPAPKPPSS | 8.25
FFRRSELYLPNSSKA | 1

target: ScHse1; experiment: as above
Procedure, shortened: as §1

Binder | SPOT peptide array binding signal intensity
GKFIPSRPAPKPPSS | 74
FFRRSELYLPNSSKA | 1290

target: ScLsb1; experiment: as above
Procedure, shortened: as §1

Binder | SPOT peptide array binding signal intensity
GKFIPSRPAPKPPSS | 175
FFRRSELYLPNSSKA | 6.25

target: ScLsb2; experiment: as above
Procedure, shortened: as §1

Binder | SPOT peptide array binding signal intensity
GKFIPSRPAPKPPSS | 161
FFRRSELYLPNSSKA | 2

target: ScLsb3; experiment: as above
Procedure, shortened: as §1

Binder | SPOT peptide array binding signal intensity
GKFIPSRPAPKPPSS | 508
FFRRSELYLPNSSKA | 34.5

target: ScLsb4; experiment: as above
Procedure, shortened: as §1

Binder | SPOT peptide array binding signal intensity
GKFIPSRPAPKPPSS | 13.5
FFRRSELYLPNSSKA | 8

target: ScMyo3; experiment: as above
Procedure, shortened: as §1

Binder | SPOT peptide array binding signal intensity
GKFIPSRPAPKPPSS | 3530
FFRRSELYLPNSSKA | 3.5

target: ScMyo5; experiment: as above
Procedure, shortened: as §1

Binder | SPOT peptide array binding signal intensity
GKFIPSRPAPKPPSS | 3480
FFRRSELYLPNSSKA | 8.5

target: ScNbp2; experiment: as above
Procedure, shortened: as §1

Binder | SPOT peptide array binding signal intensity
GKFIPSRPAPKPPSS | 5410
FFRRSELYLPNSSKA | 42.5

target: ScPex13; experiment: as above
Procedure, shortened: as §1

Binder | SPOT peptide array binding signal intensity
GKFIPSRPAPKPPSS | 1460
FFRRSELYLPNSSKA | ≤ 0

target: ScRvs167; experiment: as above
Procedure, shortened: as §1

Binder | SPOT peptide array binding signal intensity
GKFIPSRPAPKPPSS | 274
FFRRSELYLPNSSKA | 3.17

target: ScSho1; experiment: as above
Procedure, shortened: as §1

Binder | SPOT peptide array binding signal intensity
GKFIPSRPAPKPPSS | 66.5
FFRRSELYLPNSSKA | 201

target: ScSla1-D1-D2; experiment: as above
Procedure, shortened: as §1

Binder | SPOT peptide array binding signal intensity
GKFIPSRPAPKPPSS | 652
FFRRSELYLPNSSKA | 12

target: ScSla1-D3; experiment: as above
Procedure, shortened: as §1

Binder | SPOT peptide array binding signal intensity
GKFIPSRPAPKPPSS | 156
FFRRSELYLPNSSKA | 0.5

target: SpAbp1-D1; experiment: as above
Procedure, shortened: as §1

Binder | SPOT peptide array binding signal intensity
GKFIPSRPAPKPPSS | 187
FFRRSELYLPNSSKA | 45

target: SpBbc1; experiment: as above
Procedure, shortened: as §1

Binder | SPOT peptide array binding signal intensity
GKFIPSRPAPKPPSS | 46.5
FFRRSELYLPNSSKA | ≤ 0

target: SpBzz1-D1; experiment: as above
Procedure, shortened: as §1

Binder | SPOT peptide array binding signal intensity
GKFIPSRPAPKPPSS | 735
FFRRSELYLPNSSKA | 111

target: SpBzz1-D2; experiment: as above
Procedure, shortened: as §1

Binder | SPOT peptide array binding signal intensity
GKFIPSRPAPKPPSS | 9.5
FFRRSELYLPNSSKA | ≤ 0

target: SpCyk3; experiment: as above
Procedure, shortened: as §1

Binder | SPOT peptide array binding signal intensity
GKFIPSRPAPKPPSS | 5
FFRRSELYLPNSSKA | ≤ 0

target: SpHof1; experiment: as above
Procedure, shortened: as §1

Binder | SPOT peptide array binding signal intensity
GKFIPSRPAPKPPSS | 77.5
FFRRSELYLPNSSKA | 65.2

target: SpHof1-2; experiment: as above
Procedure, shortened: as §1

Binder | SPOT peptide array binding signal intensity
GKFIPSRPAPKPPSS | 33
FFRRSELYLPNSSKA | 6.75

target: SpHof1-3; experiment: as above
Procedure, shortened: as §1

Binder | SPOT peptide array binding signal intensity
GKFIPSRPAPKPPSS | 94.8
FFRRSELYLPNSSKA | 455

target: SpHse1; experiment: as above
Procedure, shortened: as §1

Binder | SPOT peptide array binding signal intensity
GKFIPSRPAPKPPSS | 180
FFRRSELYLPNSSKA | 552

target: SpLsb1; experiment: as above
Procedure, shortened: as §1

Binder | SPOT peptide array binding signal intensity
GKFIPSRPAPKPPSS | 98.8
FFRRSELYLPNSSKA | 0.75

target: SpLsb4; experiment: as above
Procedure, shortened: as §1

Binder | SPOT peptide array binding signal intensity
GKFIPSRPAPKPPSS | 600
FFRRSELYLPNSSKA | 7

target: SpMyo1; experiment: as above
Procedure, shortened: as §1

Binder | SPOT peptide array binding signal intensity
GKFIPSRPAPKPPSS | 2900
FFRRSELYLPNSSKA | 9

target: SpNbp2; experiment: as above
Procedure, shortened: as §1

Binder | SPOT peptide array binding signal intensity
GKFIPSRPAPKPPSS | 850
FFRRSELYLPNSSKA | 3

target: SpPex13; experiment: as above
Procedure, shortened: as §1

Binder | SPOT peptide array binding signal intensity
GKFIPSRPAPKPPSS | 22
FFRRSELYLPNSSKA | 10

target: SpRvs167; experiment: as above
Procedure, shortened: as §1

Binder | SPOT peptide array binding signal intensity
GKFIPSRPAPKPPSS | 90
FFRRSELYLPNSSKA | 6.67

target: SpSla1-D1-D2; experiment: as above
Procedure, shortened: as §1

Binder | SPOT peptide array binding signal intensity
GKFIPSRPAPKPPSS | ≤ 0
FFRRSELYLPNSSKA | ≤ 0

target: SpSla1-D3; experiment: as above
Procedure, shortened: as §1

Binder | SPOT peptide array binding signal intensity
GKFIPSRPAPKPPSS | 3.5
FFRRSELYLPNSSKA | 35

target: AgAbp1; experiment: as above
Procedure, shortened: as §1

Binder | SPOT peptide array binding signal intensity
FFRRSELYLPNSSKA | 2

target: AgBbc1; experiment: as above
Procedure, shortened: as §1

Binder | SPOT peptide array binding signal intensity
FFRRSELYLPNSSKA | 3.75

target: AgBem1-D1; experiment: as above
Procedure, shortened: as §1

Binder | SPOT peptide array binding signal intensity
FFRRSELYLPNSSKA | 31.5

target: AgBzz1-D1; experiment: as above
Procedure, shortened: as §1

Binder | SPOT peptide array binding signal intensity
FFRRSELYLPNSSKA | 26.5

target: AgBzz1-D2; experiment: as above
Procedure, shortened: as §1

Binder | SPOT peptide array binding signal intensity
FFRRSELYLPNSSKA | 22.5

target: AgCyk3; experiment: as above
Procedure, shortened: as §1

Binder | SPOT peptide array binding signal intensity
FFRRSELYLPNSSKA | ≤ 0

target: AgFus1; experiment: as above
Procedure, shortened: as §1

Binder | SPOT peptide array binding signal intensity
FFRRSELYLPNSSKA | 162

target: AgHof1; experiment: as above
Procedure, shortened: as §1

Binder | SPOT peptide array binding signal intensity
FFRRSELYLPNSSKA | 25

target: AgHse1; experiment: as above
Procedure, shortened: as §1

Binder | SPOT peptide array binding signal intensity
FFRRSELYLPNSSKA | 1000

target: AgLsb1; experiment: as above
Procedure, shortened: as §1

Binder | SPOT peptide array binding signal intensity
FFRRSELYLPNSSKA | 1.75

target: AgLsb4; experiment: as above
Procedure, shortened: as §1

Binder | SPOT peptide array binding signal intensity
FFRRSELYLPNSSKA | 47.5

target: AgMyo5; experiment: as above
Procedure, shortened: as §1

Binder | SPOT peptide array binding signal intensity
FFRRSELYLPNSSKA | 7.25

target: AgNbp2; experiment: as above
Procedure, shortened: as §1

Binder | SPOT peptide array binding signal intensity
FFRRSELYLPNSSKA | 11

target: AgRvs167; experiment: as above
Procedure, shortened: as §1

Binder | SPOT peptide array binding signal intensity
FFRRSELYLPNSSKA | 1.67

target: AgSho1; experiment: as above
Procedure, shortened: as §1

Binder | SPOT peptide array binding signal intensity
FFRRSELYLPNSSKA | 25

target: AgSla1-D1-D2; experiment: as above
Procedure, shortened: as §1

Binder | SPOT peptide array binding signal intensity
FFRRSELYLPNSSKA | 122

target: AgSla1-D3; experiment: as above
Procedure, shortened: as §1

Binder | SPOT peptide array binding signal intensity
FFRRSELYLPNSSKA | 5.5

target: CaAbp1-D1; experiment: as above
Procedure, shortened: as §1

Binder | SPOT peptide array binding signal intensity
FFRRSELYLPNSSKA | 70

target: CaAbp1-D2; experiment: as above
Procedure, shortened: as §1

Binder | SPOT peptide array binding signal intensity
FFRRSELYLPNSSKA | 51.5

target: CaBbc1; experiment: as above
Procedure, shortened: as §1

Binder | SPOT peptide array binding signal intensity
FFRRSELYLPNSSKA | 0.25

target: CaBem1-D1; experiment: as above
Procedure, shortened: as §1

Binder | SPOT peptide array binding signal intensity
FFRRSELYLPNSSKA | 9

target: CaBzz1-D1; experiment: as above
Procedure, shortened: as §1

Binder | SPOT peptide array binding signal intensity
FFRRSELYLPNSSKA | 95

target: CaBzz1-D2; experiment: as above
Procedure, shortened: as §1

Binder | SPOT peptide array binding signal intensity
FFRRSELYLPNSSKA | 32.2

target: CaCyk3; experiment: as above
Procedure, shortened: as §1

Binder | SPOT peptide array binding signal intensity
FFRRSELYLPNSSKA | ≤ 0

target: CaFus1; experiment: as above
Procedure, shortened: as §1

Binder | SPOT peptide array binding signal intensity
FFRRSELYLPNSSKA | 624

target: CaHof1; experiment: as above
Procedure, shortened: as §1

Binder | SPOT peptide array binding signal intensity
FFRRSELYLPNSSKA | ≤ 0

target: CaHse1; experiment: as above
Procedure, shortened: as §1

Binder | SPOT peptide array binding signal intensity
FFRRSELYLPNSSKA | 3

target: CaLsb1; experiment: as above
Procedure, shortened: as §1

Binder | SPOT peptide array binding signal intensity
FFRRSELYLPNSSKA | 0.5

target: CaLsb4; experiment: as above
Procedure, shortened: as §1

Binder | SPOT peptide array binding signal intensity
FFRRSELYLPNSSKA | 13

target: CaMyo5; experiment: as above
Procedure, shortened: as §1

Binder | SPOT peptide array binding signal intensity
FFRRSELYLPNSSKA | 14.2
